Assay [1] addresses T1, Serine/threonine-protein kinase TAO2 (Homo sapiens) (UniProt Q9UL54).
T1 sequence (whole entry): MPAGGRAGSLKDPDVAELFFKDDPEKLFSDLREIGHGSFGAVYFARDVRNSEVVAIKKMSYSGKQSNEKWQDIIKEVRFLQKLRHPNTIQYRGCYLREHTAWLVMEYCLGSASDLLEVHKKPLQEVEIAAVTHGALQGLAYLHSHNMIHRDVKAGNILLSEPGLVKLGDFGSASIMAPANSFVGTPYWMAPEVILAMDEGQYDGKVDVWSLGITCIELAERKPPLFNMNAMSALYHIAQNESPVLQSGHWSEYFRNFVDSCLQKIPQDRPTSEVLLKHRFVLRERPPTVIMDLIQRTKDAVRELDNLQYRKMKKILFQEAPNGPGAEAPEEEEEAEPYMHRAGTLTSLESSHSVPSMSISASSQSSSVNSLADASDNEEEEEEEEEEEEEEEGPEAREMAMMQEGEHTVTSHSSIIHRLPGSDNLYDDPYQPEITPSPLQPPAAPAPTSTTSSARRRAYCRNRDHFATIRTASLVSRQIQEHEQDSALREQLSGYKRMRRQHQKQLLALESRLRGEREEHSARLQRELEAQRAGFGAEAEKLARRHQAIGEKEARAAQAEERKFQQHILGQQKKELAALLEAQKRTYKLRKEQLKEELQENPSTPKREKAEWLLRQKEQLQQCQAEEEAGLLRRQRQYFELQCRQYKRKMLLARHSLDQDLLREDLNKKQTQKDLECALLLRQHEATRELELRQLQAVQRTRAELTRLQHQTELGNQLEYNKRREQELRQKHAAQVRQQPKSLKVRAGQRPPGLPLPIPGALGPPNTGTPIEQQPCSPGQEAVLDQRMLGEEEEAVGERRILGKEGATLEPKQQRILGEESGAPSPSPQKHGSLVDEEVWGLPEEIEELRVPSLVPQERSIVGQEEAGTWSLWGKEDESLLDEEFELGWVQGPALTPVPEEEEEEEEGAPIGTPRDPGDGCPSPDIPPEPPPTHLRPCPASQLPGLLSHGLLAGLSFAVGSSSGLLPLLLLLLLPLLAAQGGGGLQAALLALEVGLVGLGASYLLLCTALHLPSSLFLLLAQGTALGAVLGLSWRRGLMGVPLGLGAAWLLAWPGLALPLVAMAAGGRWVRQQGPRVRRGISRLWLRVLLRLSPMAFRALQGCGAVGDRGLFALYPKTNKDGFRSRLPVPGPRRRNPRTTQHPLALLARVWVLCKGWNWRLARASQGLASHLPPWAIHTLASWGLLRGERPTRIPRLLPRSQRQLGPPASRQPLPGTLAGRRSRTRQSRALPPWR
To be noted: at 1 µM.

Assay [2] concerns the target T1, Serine/threonine-protein kinase TAO2 (Homo sapiens). To be noted: at 10 µM.
Assay [3] deals with T2, Serine/threonine-protein kinase TAO3 (Homo sapiens) (UniProt Q9H2K8).
T2 sequence (whole entry): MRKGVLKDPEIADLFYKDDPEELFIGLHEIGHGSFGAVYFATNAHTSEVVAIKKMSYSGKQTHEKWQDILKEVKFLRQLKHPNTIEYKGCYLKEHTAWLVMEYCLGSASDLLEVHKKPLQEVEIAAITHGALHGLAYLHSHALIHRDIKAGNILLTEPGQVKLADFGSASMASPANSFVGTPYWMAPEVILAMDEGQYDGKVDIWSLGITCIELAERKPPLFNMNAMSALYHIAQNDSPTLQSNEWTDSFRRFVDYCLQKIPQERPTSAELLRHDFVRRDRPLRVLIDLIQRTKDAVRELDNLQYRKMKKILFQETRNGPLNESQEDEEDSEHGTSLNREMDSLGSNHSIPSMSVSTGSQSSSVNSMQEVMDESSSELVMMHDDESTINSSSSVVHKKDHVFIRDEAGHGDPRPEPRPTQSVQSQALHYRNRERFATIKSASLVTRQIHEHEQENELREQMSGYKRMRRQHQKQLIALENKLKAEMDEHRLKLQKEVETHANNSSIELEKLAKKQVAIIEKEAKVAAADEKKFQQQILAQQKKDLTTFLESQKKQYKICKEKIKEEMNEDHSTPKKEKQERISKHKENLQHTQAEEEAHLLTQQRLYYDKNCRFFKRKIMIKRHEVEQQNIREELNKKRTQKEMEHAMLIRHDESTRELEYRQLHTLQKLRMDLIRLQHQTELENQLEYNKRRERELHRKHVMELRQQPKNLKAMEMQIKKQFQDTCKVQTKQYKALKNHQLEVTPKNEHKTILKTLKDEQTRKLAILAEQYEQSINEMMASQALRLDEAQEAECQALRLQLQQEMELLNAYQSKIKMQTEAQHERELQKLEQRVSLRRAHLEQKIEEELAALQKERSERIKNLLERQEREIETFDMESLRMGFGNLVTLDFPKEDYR
To be noted: at 1 µM.

Assay [4] has as its target T2, Serine/threonine-protein kinase TAO3 (Homo sapiens). To be noted: at 10 µM.
Assay [5] concerns the target T3, Serine/threonine-protein kinase TBK1 (Homo sapiens) (UniProt Q9UHD2).
T3 sequence (whole entry): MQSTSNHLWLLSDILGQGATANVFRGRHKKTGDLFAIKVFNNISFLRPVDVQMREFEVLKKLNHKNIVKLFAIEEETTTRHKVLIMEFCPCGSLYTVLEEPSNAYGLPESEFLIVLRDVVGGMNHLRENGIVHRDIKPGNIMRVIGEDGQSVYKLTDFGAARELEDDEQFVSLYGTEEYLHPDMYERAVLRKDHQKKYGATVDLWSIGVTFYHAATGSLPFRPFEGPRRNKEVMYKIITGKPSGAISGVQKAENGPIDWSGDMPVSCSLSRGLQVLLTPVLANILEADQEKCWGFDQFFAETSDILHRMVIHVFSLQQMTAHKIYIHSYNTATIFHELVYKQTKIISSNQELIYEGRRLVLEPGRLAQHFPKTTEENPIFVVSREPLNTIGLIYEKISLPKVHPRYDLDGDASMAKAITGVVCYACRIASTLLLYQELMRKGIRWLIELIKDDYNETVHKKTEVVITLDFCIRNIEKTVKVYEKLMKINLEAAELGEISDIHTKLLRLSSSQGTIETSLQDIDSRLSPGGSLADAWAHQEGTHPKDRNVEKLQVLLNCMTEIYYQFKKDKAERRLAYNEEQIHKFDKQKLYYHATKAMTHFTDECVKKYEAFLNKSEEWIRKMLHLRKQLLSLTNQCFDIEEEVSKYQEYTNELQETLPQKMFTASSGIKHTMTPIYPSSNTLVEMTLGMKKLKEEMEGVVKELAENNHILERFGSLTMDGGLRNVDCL
To be noted: at 1 µM.

Assay [6] deals with T3, Serine/threonine-protein kinase TBK1 (Homo sapiens). To be noted: at 10 µM.
Assay [7] deals with T4, TGF-beta receptor type-1 (Homo sapiens) (UniProt P36897).
T4 sequence (whole entry): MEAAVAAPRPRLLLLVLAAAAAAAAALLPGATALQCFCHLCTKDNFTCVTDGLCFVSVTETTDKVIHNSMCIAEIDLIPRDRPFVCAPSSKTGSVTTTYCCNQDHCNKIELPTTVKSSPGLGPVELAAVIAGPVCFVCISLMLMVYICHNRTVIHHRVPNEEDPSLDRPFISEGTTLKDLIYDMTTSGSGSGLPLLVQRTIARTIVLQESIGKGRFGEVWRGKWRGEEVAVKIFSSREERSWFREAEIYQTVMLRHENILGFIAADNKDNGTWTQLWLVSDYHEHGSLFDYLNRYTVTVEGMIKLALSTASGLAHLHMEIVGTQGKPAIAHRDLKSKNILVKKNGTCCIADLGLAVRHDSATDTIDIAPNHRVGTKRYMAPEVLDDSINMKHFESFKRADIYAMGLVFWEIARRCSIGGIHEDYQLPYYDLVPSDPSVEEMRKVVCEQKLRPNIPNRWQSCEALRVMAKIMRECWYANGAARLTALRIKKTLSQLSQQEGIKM
To be noted: at 1 µM.

Assay [8] has as its target T4, TGF-beta receptor type-1 (Homo sapiens). To be noted: at 10 µM.
Assay [9] deals with Insulin-like growth factor 1 receptor (Homo sapiens) (UniProt P08069). To be noted: at 1 µM.
Assay [10] shares this target. To be noted: at 10 µM.
Assay [11] deals with T5, Serine/threonine-protein kinase TAO1 (Homo sapiens) (UniProt Q7L7X3).
T5 sequence (whole entry): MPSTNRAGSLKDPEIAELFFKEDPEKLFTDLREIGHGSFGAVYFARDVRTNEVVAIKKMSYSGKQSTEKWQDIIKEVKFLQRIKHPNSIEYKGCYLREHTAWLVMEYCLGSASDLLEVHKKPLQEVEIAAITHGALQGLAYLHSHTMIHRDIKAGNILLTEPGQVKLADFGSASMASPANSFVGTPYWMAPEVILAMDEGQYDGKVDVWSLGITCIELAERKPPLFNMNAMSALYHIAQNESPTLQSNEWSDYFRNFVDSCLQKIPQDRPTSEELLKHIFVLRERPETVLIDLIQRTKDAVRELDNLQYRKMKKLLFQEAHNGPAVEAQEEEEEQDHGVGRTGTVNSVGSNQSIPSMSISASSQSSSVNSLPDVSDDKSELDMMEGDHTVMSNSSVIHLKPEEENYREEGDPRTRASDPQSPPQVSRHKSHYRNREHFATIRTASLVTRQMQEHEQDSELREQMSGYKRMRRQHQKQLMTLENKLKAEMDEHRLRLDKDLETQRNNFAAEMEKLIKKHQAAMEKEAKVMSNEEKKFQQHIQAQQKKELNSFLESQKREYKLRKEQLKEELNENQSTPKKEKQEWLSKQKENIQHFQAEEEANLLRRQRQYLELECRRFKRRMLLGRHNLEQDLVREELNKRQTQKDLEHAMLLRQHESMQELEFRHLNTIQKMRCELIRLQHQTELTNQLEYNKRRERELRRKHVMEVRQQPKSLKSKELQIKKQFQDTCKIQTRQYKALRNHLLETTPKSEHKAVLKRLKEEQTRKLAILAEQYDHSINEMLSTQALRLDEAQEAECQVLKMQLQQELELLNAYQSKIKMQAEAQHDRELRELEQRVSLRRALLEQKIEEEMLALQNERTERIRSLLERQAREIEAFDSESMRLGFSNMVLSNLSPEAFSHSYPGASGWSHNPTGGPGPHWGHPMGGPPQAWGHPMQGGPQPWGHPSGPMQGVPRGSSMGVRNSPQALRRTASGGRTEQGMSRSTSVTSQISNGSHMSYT
To be noted: at 1 µM.

The target in assay [12] is T5, Serine/threonine-protein kinase TAO1 (Homo sapiens). To be noted: at 10 µM.
For assay [13], the target named is T6, Inhibitor of nuclear factor kappa-B kinase subunit alpha (Homo sapiens) (UniProt O15111).
T6 sequence (whole entry): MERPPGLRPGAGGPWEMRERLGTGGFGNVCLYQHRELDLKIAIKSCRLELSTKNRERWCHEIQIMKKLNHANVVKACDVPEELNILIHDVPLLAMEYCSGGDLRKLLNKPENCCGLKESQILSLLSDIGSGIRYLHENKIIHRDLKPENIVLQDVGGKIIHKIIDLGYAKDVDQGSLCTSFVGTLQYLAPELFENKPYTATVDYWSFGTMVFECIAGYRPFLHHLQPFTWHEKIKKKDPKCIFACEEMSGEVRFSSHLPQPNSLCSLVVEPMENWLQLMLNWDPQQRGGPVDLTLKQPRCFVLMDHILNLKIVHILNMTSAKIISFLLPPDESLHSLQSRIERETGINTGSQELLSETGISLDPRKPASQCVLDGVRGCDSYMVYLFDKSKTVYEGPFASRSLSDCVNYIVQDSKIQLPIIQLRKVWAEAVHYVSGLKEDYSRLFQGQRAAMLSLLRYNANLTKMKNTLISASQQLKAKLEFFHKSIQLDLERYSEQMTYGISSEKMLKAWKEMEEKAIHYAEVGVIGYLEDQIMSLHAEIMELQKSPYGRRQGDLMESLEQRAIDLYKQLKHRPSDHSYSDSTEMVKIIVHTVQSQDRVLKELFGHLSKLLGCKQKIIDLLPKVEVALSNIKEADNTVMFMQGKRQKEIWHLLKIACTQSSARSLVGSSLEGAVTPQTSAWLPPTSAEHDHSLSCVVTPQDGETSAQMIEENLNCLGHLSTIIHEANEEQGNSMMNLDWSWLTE
To be noted: at 1 µM.

For assay [14], the target named is T6, Inhibitor of nuclear factor kappa-B kinase subunit alpha (Homo sapiens). To be noted: at 10 µM.

Each structure is given as a SMILES string.

Insulin-like growth factor 1 receptor (Homo sapiens), sequence (P08069 31-736 limits assumed): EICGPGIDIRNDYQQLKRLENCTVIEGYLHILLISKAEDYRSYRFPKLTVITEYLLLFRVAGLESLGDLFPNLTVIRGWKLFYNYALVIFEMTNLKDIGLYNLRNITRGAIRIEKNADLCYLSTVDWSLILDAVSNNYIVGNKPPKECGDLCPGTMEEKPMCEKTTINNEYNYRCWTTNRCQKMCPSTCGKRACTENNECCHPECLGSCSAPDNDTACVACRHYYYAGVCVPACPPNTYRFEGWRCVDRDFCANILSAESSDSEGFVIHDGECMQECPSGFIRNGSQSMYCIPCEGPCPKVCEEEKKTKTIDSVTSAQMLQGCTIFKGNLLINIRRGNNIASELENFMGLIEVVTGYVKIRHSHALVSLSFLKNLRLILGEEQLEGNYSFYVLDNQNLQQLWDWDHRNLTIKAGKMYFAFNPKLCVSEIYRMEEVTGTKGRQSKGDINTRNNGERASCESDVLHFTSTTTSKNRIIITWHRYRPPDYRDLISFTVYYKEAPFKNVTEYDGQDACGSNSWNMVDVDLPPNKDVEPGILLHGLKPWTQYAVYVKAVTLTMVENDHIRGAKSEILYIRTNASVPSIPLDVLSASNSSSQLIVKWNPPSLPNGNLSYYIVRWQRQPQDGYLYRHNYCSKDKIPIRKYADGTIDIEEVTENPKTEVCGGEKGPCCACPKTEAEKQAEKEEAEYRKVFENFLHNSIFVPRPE
Insulin-like growth factor 1 receptor (Homo sapiens), sequence (P08069 741-1367 limits assumed): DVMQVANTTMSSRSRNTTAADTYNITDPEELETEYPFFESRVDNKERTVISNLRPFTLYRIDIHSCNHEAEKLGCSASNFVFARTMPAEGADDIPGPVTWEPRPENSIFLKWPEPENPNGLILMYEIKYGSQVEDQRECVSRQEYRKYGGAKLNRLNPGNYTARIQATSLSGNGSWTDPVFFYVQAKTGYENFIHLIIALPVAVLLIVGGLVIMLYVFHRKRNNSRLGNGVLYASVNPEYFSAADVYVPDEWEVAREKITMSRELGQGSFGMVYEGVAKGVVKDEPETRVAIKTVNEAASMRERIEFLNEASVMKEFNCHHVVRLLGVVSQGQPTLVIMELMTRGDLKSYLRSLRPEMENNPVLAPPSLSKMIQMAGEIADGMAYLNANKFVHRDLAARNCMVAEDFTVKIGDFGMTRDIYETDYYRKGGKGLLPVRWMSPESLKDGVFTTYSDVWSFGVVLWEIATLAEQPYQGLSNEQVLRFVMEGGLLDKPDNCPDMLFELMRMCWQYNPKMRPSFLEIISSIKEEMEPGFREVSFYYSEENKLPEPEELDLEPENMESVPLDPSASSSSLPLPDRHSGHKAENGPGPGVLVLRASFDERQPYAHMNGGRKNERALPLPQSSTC

`NC(=O)Nc1sc(-c2ccc(F)cc2)cc1C(N)=O`: the residual activity in [1] came out at 39%; in [2], 6%; in [3] it was 61%; in [4], 16%; in assay [5], 35%; in [6], 6%. Moreover, the residual activity in [7] was 75%; in assay [8], 74%; in assay [9] it was 65%; in assay [10], 19%.
For the molecule `O=C1Cc2c([nH]c3ccc([N+](=O)[O-])cc23)-c2ccccc2N1`, the residual activity in [11] worked out at 54%; in [12], 30%; in [5], 51%; in assay [6], 37%; in assay [8], 65%; in [13] it was 114%. Further, the residual activity in [14] was 101%.
For `NC(=O)c1ccc(-c2nc(-c3ccc4c(c3)OCCO4)c(-c3ccccn3)[nH]2)cc1`, the residual activity is 96% in assay [11]; 80% in assay [12]; 100% in [1]; 93% in [2]; 83% in assay [5]; 72% in assay [6].

As a reminder, the residual activity is the signal under treatment as a percentage of the control signal.

The record behind these values is ChEMBL document CHEMBL2218924, “A broad activity screen in support of a chemogenomic map for kinase signalling research and drug discovery” (Biochem J, 2013).
